Experimental data: PubChem BioAssay AID2642 (Johns Hopkins Ion Channel Center, 2010)
The campaign covered roughly 310,000 compounds. About 3,900 (1.3%) were called active.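 The calls were made as follows: active = compounds whose thallium flux B-score, printed positive for inhibition, exceeds three library SD while starting fluorescence stays within three; inactive = the rest.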 The full list was thinned out, with actives kept by preference.

molecular target: Potassium voltage-gated channel subfamily KQT member 1 (Homo sapiens) (UniProt P51787); assay: inhibitors of human KCNQ1 channel, primary screen, cell-based, thallium flux, high-throughput (AID 2642); conditions: CHO-K1 KCNQ1, FluxOR thallium flux fluorescence, at 10 µM; active compounds read high;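 also: channel opened by potassium depolarization with thallium stimulus after 20 min compound exposure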
Sequence (P51787 whole entry, looked up): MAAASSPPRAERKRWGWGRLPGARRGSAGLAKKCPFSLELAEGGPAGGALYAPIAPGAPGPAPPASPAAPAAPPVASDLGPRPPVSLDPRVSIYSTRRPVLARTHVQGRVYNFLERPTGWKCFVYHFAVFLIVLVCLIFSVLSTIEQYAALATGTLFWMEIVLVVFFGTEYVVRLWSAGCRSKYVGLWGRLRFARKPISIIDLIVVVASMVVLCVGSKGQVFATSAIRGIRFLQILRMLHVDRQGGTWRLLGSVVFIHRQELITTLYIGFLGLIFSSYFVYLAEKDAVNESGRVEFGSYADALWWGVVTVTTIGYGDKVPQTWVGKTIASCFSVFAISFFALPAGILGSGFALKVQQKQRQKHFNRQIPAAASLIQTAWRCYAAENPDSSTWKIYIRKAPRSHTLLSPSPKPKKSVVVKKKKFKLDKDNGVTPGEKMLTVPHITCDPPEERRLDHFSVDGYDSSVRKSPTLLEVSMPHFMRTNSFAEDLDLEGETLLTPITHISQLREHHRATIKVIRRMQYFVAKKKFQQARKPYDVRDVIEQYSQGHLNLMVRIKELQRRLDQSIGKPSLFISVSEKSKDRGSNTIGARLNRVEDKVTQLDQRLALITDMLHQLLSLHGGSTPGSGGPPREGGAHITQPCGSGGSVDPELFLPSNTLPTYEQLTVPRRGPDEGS

B-score, active:
CS(=O)(=O)N(CC(=O)Nc1ccc(Cl)c(Cl)c1)C1CCCCC1 7
CSc1nccc(NC(=O)c2ccc(C(C)(C)C)cc2)n1 7
O=C(/C=C/Sc1ncn[nH]1)c1ccc(Cl)cc1 7
O=C(NC(Nc1nc2ccc([N+](=O)[O-])cc2s1)(C(F)(F)F)C(F)(F)F)c1ccccc1 8
C[n+]1ccc(/C=C/c2c[nH]c3ccccc23)cc1 13
N#Cc1c(-c2ccccc2)nc(SCc2cccc(C(F)(F)F)c2)[nH]c1=O 8

B-score, inactive:
Cc1ccc(-c2noc(CSc3nnc(-c4ccccc4)n3C)n2)cc1
C=CCOc1cccc(C2C(C(=O)c3ccc(C)o3)=C(O)C(=O)N2CCCn2ccnc2)c1 (centres undefined)
Cc1c(OC(C)C(=O)NCC2CCC(C(=O)O)CC2)ccc2c1oc(=O)c1ccccc12 (centres undefined)
CCOC(=O)C1CCN(Cc2nnc(-c3cccc(Br)c3)o2)CC1
CNS(=O)(=O)c1ccc(N2CCCC2=O)c([N+](=O)[O-])c1
Cc1cc(/C=C2/C(=N)N3C(=NC2=O)SN=C3S(C)(=O)=O)c(C)n1-c1ccccc1
CCC(C)[C@@H](C(=O)N1CCNCC1)n1cc(CCCCN)nn1 (some centres undefined)
O=C(CCC1CCCCC1)Nc1cc(C(F)(F)F)ccc1N1CCOCC1
COCCn1c(N)c(NCc2ccccc2)c(=O)[nH]c1=O
Cc1cc(OCc2cc(C(=O)NCc3cc(C(C)C)no3)no2)cc(C)c1Cl
C=CCN1CN(S(=O)(=O)c2ccc(OC)cc2)c2nc3ccccc3nc21
NS(=O)(=O)c1cc(C(=O)NCCOc2ccccc2)c(Cl)cc1Cl
CCOC(=O)c1ccc(NC(=O)CCn2c(=O)oc3ccccc32)cc1
COc1cccc(NC(=S)NCc2ccco2)c1
COc1cccc2c1OCC(C(=O)NCc1ccc(Cl)cc1Cl)=C2
CCOC(=O)N1CCN(c2c(NCCCN3CCCC(C)C3)c(=O)c2=O)CC1 (centres undefined)
COc1ccc(N(CC(=O)Nc2ccc(F)c(F)c2)S(=O)(=O)c2c(C)[nH]c(=O)[nH]c2=O)cc1
CC(=O)N/N=C(\C)c1ccc(Br)cc1Br
Cc1occc(=O)c1OCc1ccc(F)cc1
COc1ccccc1N1CCN(C(=O)c2cc3c(-c4ccc(Cl)cc4)nn(C)c3s2)CC1
CC(C)(O)C#Cc1ncc(C(F)(F)F)cc1Cl
CCOC(=O)c1cccc(NC(=O)C2CCCN(S(=O)(=O)c3cnc[nH]3)C2)c1 (centres undefined)
Cc1cc(C)c(NC(=S)N2CCCC2C(=O)O)c(C)c1 (centres undefined)
